Compound activity as filed in PubChem BioAssay.
TAR Tat displ: TAR RNA-Tat peptide displacers, HIV-1, primary screen, biochemical, FRET, FAM/TAMRA-labeled Tat. HIV-1 TAR RNA, Tat peptide displacement FRET; active compounds read high. AID 1259389, 2018. z-score (concentration not given with the values). 0.6% of 100,000 active; active = z-score of 3 or more in at least 2 runs
CDC25B-CDK2 inh: primary biochemical HTRF screen for blockers of M-phase inducer phosphatase 2 binding to CDK2/cyclin A; HTRF CDC25B-CDK2/CyclinA binding, anti-His/anti-Flag; active compounds read high; z-score (test concentration not listed); 0.72% of 94,000 active; in the data active = z-score above about 3.2
A number is an active result; i = inactive; nt = no result shown. Only some compounds are listed: those with a hit (about 0.93% of all), similar ones and a draw of the others.

SMILES | TAR Tat displ | CDC25B-CDK2 inh
CN(C)c1ccc(C2Nc3cccc4cccc(c34)N2)cc1 | i | i
CCOc1cc(C2CC(=O)N3CN(c4ccccc4)CSC3=C2C#N)cc(Br)c1O (stereo unspecified) | 31 | 8.8
Cc1ccc(/C=C/c2nn3c(-c4ccncc4)nnc3s2)cc1 | i | i
FC(F)(F)C(=C(SSCc1ccccc1)C(F)(F)C(F)(F)F)C(F)(F)F | nt | 4.3
Cc1nc(N2CCCC2)ncc1C(=O)NCCCc1ccco1 | i | nt
O=C1c2ccccc2-c2onc3c(N4CCOCC4)cc(N4CCOCC4)c1c23 | i | i
CC(C)OC(=O)C(C)Oc1ccc2c(=O)c(-c3ccccc3)coc2c1 (stereo unspecified) | i | i
CCOc1cccc(-c2nc(=S)c3c([nH]2)Oc2c(cccc2OC)C3)c1O | 23 | i
COc1ccc(O)c(C2Nc3ccccc3-n3c(-c4ccccc4)c4c(=O)n(C)c(=O)n(C)c4c32)c1 (stereo unspecified) | i | i
CC1(C(=O)O)NCCc2c1[nH]c1ccccc21 (stereo unspecified) | i | 10
O=C(Nc1ccccc1SCc1cc(=O)n2c(-c3ccccc3)csc2n1)c1ccco1 | 8.39 | nt
CCc1cc2c(=S)[nH]cnc2s1 | nt | i
O=c1c2ccccc2n2c(-c3ccc(F)cc3)nnc2n1Cc1ccc(F)cc1 | i | i
CN(C(=O)COc1ccc(F)cc1)C(c1cccs1)c1c[nH]c2ccccc12 (stereo unspecified) | i | i
Cc1ccc(-c2nnn3c2nc(NCc2ccco2)c2ccccc23)cc1 | i | i
Clc1cccc(/C=C/c2nn3c(-c4ccncc4)nnc3s2)c1 | i | i
Cc1nnc2c(N3CCN(c4ncccn4)CC3)nc3ccc(C(=O)c4ccccc4)cc3n12 | i | nt
O=C(NCCO)c1ccc2nc3c4ccccc4c4ccccc4c3nc2c1 | nt | 8.2
Cc1ccc(Oc2nc3ccccc3n3c(C)nnc23)cc1C | nt | i
N[C@H](CO)C(=O)O | nt | i
O=C(CCc1ccccc1)OCc1cc(=O)n2nc(C3CC3)sc2n1 | i | nt
Cc1ccc(N2CC(C(=O)N3CCN(c4ccc(-c5noc(C6CCC6)n5)cc4)CC3)CC2=O)cc1 (stereo unspecified) | i | nt
O=C1NC(=S)S/C1=C\c1cccc(OC(=O)c2cccc3ccccc23)c1 | nt | i
Nc1nccnc1C(=O)NNC(=O)c1cccc(C(F)(F)F)c1 | nt | i
O=S(=O)(c1ccc(F)cc1)N1CCN(Cc2ccc3c(c2)OCO3)CC1 | i | 16
SMILES | TAR Tat displ | CDC25B-CDK2 inh
O=C(NCC1CCCO1)c1cnn(-c2cccc(F)c2)c1-n1cccc1 (stereo unspecified) | i | nt
O=C(O)C1=CC(=C(c2ccc(O)c(C(=O)O)c2)c2ccc(O)c(C(=O)O)c2)C=CC1=O | nt | 11
N#CC1=C2SCN(Cc3ccco3)CN2C(=O)CC1c1ccc(Br)cc1 (stereo unspecified) | i | i
Cc1ccc(NS(=O)(=O)c2cc3[nH]c4c(c3cc2C)C(=O)CCC4)cc1 | i | nt
Cc1ccsc1CCNS(=O)(=O)c1ccc(CN2C(=O)c3cccnc3C2=O)cc1 | i | nt
Cc1noc(-c2ccccc2)c1NC(=O)NCc1c(-c2ccccc2)noc1C | nt | i
Cc1onc(-c2c(Cl)cccc2Cl)c1NC(=O)NNc1ccccn1 | nt | 9.54
Cc1sc(-c2c[nH]c3ccccc23)nc1-c1c[nH]c2ccccc12 | nt | 18
COc1cc(C2Nc3cccc4cccc(c34)N2)ccc1OCc1ccccc1 | i | i
N#CC1=C2SCN(Cc3ccco3)CN2C(=O)CC1c1ccc(F)cc1 (stereo unspecified) | i | 6
CCOC(=O)c1ccc(N2CSC3=C(C#N)C(c4cccs4)CC(=O)N3C2)cc1 (stereo unspecified) | i | 7.1
COc1cccc2c1Oc1[nH]c(-c3ccccc3F)nc(=S)c1C2 | i | i
O=S(=O)(c1cccc(F)c1)N1CCN(Cc2ccc3c(c2)OCO3)CC1 | nt | i
CCOC(=O)c1nn(-c2ccc(OC)cc2)c(=O)c2c(NC(=O)C3CCCC3)scc12 | nt | i
Cc1ccc(Cn2ccc(NC(=O)c3noc(C(C)C)c3[N+](=O)[O-])n2)cc1 | i | i
CC(C)c1ccc(C2CC(=O)N3CN(Cc4ccco4)CSC3=C2C#N)cc1 (stereo unspecified) | i | i
Cc1ccc(CNC(=O)CSc2nn3c(=O)c(C)nnc3s2)cc1 | i | nt
COC(=O)c1sc(N2C(=O)c3oc4ccc(C)cc4c(=O)c3C2c2ccccc2F)nc1C (stereo unspecified) | i | i
CCc1ccc(-c2cc(C)no2)cc1S(=O)(=O)N1CCC(N(C)C(C)C)CC1 | i | nt
O=C(O)/C=C/c1ccc(O)c(O)c1 | i | i
COc1cc2c3c(c1OC)C1(C=CC(=O)C=C1)CC3N(C)CC2 (stereo unspecified) | i | 8.3
